Assay outcomes: PubChem BioAssay, National Center for Advancing Translational Sciences (NCATS)
Sfp inh: Sfp phosphopantetheinyl transferase inhibition; Q9F4F7; 3.5% of 310,000 active; AID 1490; Potency, µM, hits mostly inhibitors; Biochemical Sfp PPTase activity, qHTS;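 further: the enzyme is Sfp with the accession as filed and its product quenches rhodamine fluorescence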
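Fluorescence-quenching assay: 15 nM Sfp-PPTase preincubated 15 min at room temperature with compound, then 5 uM rhodamine-CoA and 12.5 uM BHQ-2-labelled YbbR peptide added. Fluorescence (ex 525/em 598 nm) read at start and after 30 min; difference gives rate.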
BAZ2B block: inhibitors of human BAZ2B bromodomain | Q9UIF8 | AlphaScreen BAZ2B-H3K14Ac peptide displacement | Potency, µM (highest dose often 114 µM), usual class: inhibitors | 4.4% of 360,000 active | AID 504333; further: nearly all actives have a fitted effect of over 60% in size
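Inhibition is scored as reduced AlphaScreen emission. The BAZ2B/b-H3(5-23)K14Ac complex (50 nM each) in PBS pH 7.4, 0.01% Tween-20 meets compound (up to 110 uM) for 30 min at RT before bead addition.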
HP1b binding inh: inhibitors of HP1-beta chromodomain binding to methylated histone tails | 0.56% of 390,000 active | Potency, µM (top dose mostly 114 µM), hits mostly inhibitors | AlphaScreen HP1-beta / biotin-H3K9me3 peptide binding | P83916; further: nearly all actives have a fitted effect of over 70% in size
Target sequence (P83916 whole entry, looked up): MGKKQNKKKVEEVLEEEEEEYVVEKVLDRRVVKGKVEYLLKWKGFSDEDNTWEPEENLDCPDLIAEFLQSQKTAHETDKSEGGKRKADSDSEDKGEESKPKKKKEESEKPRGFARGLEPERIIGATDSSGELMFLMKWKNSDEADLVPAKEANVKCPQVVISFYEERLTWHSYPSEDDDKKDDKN
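HP1-beta protein (50 nM final) preincubated 30 min at room temperature with biotinylated H3(1-18)K9me3 peptide (50 nM) in PBS pH 7.4, 0.01% Tween-20, then compound added for 30 min. AlphaScreen streptavidin donor/nickel chelate acceptor beads (10 ug/mL final), 30 min dark, luminescence read.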
G9a inh: blocks human histone lysine methyltransferase G9a; G9a H3K9 monomethylation, AlphaScreen, 2 h; Potency, µM (top dose mostly 102 µM), most hits filed as inhibitors; 8.8% of 350,000 active; AID 504332; further: nearly all actives have a fitted effect of over 75% in size
Target sequence (Q96KQ7 913-1193 limits assumed): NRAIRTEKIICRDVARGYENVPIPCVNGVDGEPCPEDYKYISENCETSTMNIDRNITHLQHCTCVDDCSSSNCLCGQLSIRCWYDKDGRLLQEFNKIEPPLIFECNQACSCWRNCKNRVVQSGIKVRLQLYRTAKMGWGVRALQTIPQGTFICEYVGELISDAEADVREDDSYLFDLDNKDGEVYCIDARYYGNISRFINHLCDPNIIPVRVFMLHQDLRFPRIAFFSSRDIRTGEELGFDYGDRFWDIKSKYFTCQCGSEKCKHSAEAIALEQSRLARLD
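Compounds were preincubated with 20 nM G9a for 15 min, after which biotinylated H3K9 peptide (500 nM) and SAM (20 uM) started a 2 h room-temperature reaction. Monomethylated product was quantified by antibody-based AlphaScreen chemiluminescence.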
12-LOX inh: inhibitors of human 12S-lipoxygenase ALOX12; P18054; 1.1% of 580,000 active; purified 12hLO, xylenol orange hydroperoxide absorbance; AID 1671190; Potency, µM (series often up to 108 µM), actives largely listed as inhibitors
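Hydroperoxide product was detected by ferrous iron/xylenol orange as the 573 to 405 nm absorbance ratio. Arachidonic acid at 40 uM (final) was turned over for 30 min at room temperature by 150 nM human 12hLO, pH 7.0 Hepes buffer, after 15 min compound preincubation.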
JMJD2A Tudor: JMJD2A Tudor domain (human) inhibition | Potency, µM (series often up to 114 µM), usual class: inhibitors | AlphaScreen JMJD2A-Tudor / H3K4me3 peptide binding | 4.4% of 390,000 active | O75164; further: nearly all actives have a fitted effect of over 50% in size
Large screens that a line does not name were inactive; ! = not active in a repeat. A selection: hits, their analogues and other compounds. The true share with any hit is near 8.7%. The call rests on the fitted dose curve; in most records, active means well fitted curve in the direction sought with a large enough effect; inconclusive means small, poorly fitted or top-dose-only effect, or another doubt; inactive means no such curve, though single readings can be large; an effect the other way counts as inactive or inconclusive.

CC(C)(C)c1n[nH]c2c1CCCC2	JMJD2A Tudor 89µM
CCOC(=O)CS(=O)(=O)c1nc(-c2ccccc2)cc(C(F)(F)F)n1	Sfp inh 50µM, G9a inh 35µM
COc1ccc(NC(=S)NC(=O)c2cccnc2)cc1	none
Cc1cc(CSc2nnc(-c3cccnc3)n2Cc2ccccc2)no1	none (no result: Sfp inh, BAZ2B block, HP1b binding inh, G9a inh, JMJD2A Tudor)
Cc1cccc(C(=O)Nc2ccc3nc(SCc4ccc(Br)cc4)sc3c2)c1	none (no result: Sfp inh, BAZ2B block, HP1b binding inh, G9a inh, JMJD2A Tudor)
Cc1cccc(NC(=O)/C(C#N)=C/c2ccc(F)cc2)n1	none
CN(C)c1ccc(C2C3C(=O)NC(=O)C3ON2c2ccc(Cl)cc2)cc1 (centres undefined)	BAZ2B block 50µM, G9a inh inconclusive, JMJD2A Tudor 56µM
C=CCSc1nccc(=O)[nH]1	JMJD2A Tudor 50.1µM
O=C(Cc1ccccc1)N/N=C/c1cccn1-c1ccc([N+](=O)[O-])cc1	BAZ2B block 25µM, HP1b binding inh inconclusive, G9a inh 7.1µM
O=C(O)c1ccc(NC(=S)NC(=O)c2cccnc2)cc1	G9a inh 79µM, 12-LOX inh inconclusive
C=CCOc1cccc(C2/C(=C(/O)c3ccccc3)C(=O)C(=O)N2CCN2CCOCC2)c1 (centres undefined)	BAZ2B block inconclusive, G9a inh inconclusive, JMJD2A Tudor 79µM
O=C1CSc2ccc(S(=O)(=O)N3CCN(c4ccccc4)CC3)cc2N1	none
CC1CCCCN1S(=O)(=O)c1ccc(S(=O)(=O)N2CCN(c3ccccc3)CC2)cc1 (centres undefined)	G9a inh 50µM
COc1ccc(C(CCN2CCN(c3ccccc3)CC2)c2c(O)cc(OC)cc2OC)cc1 (centres undefined)	BAZ2B block 28µM, JMJD2A Tudor 16µM
CC(C)(C)c1ccc(OCC(=O)NN2Cc3ccccc3C2=N)cc1	G9a inh 50µM
CN(C)CCN(C(=O)c1cccs1)c1nc2cc3c(cc2s1)OCCO3	G9a inh inconclusive, 12-LOX inh inconclusive
Cc1ccc(S(=O)(=O)N2CCC(n3cnnc3C)CC2)cc1Cl	none (no result: Sfp inh, BAZ2B block, HP1b binding inh, G9a inh, JMJD2A Tudor)
COCCn1cc2c3c(cccc31)CN(C(=O)c1ccc(C)c(C)c1)CC2	none (no result: Sfp inh, BAZ2B block, HP1b binding inh, G9a inh, JMJD2A Tudor)
CCN1CCN(c2ccc3cc(S(=O)(=O)N4CCOCC4)ccc3n2)CC1	12-LOX inh 1.8µM (no result: Sfp inh, BAZ2B block, HP1b binding inh, G9a inh, JMJD2A Tudor)
Cc1cccc(Cl)c1OCCCn1ccnc1	BAZ2B block 28µM, HP1b binding inh 28µM, G9a inh 10µM, JMJD2A Tudor 7.9µM
CCOC(=O)C(=CNc1ccc(C(F)(F)F)cc1Cl)C(=O)OCC	12-LOX inh inconclusive
COCCNC(=O)c1cccc2c1-c1ccccc1C2=O	none
CCOc1ccc(-c2nn(-c3ccccc3)cc2/C=C2\SC(=S)N(Cc3ccco3)C2=O)cc1	JMJD2A Tudor inconclusive
CCOC(=O)C1CCN(C(=O)CCc2nc3ccccc3[nH]2)CC1	none
C/C(=N/Nc1ccc(S(=O)(=O)Nc2ccc(Cl)cc2)cc1[N+](=O)[O-])c1cccc([N+](=O)[O-])c1	none (no result: Sfp inh, BAZ2B block, HP1b binding inh, G9a inh, JMJD2A Tudor)
Cc1noc(CC2CCN(C(=O)C(C)Oc3ccc4ccccc4c3)CC2)n1 (centres undefined)	none (no result: Sfp inh, BAZ2B block, HP1b binding inh, G9a inh, JMJD2A Tudor)
Oc1c(CN2CCCC(C(F)(F)F)C2)cc(Cl)c2ccccc12 (centres undefined)	G9a inh 40µM, 12-LOX inh 16µM
CCNc1ccccc(-c2ccc3ccccc3n2)c1=O	Sfp inh inconclusive
Cc1cc(-c2csc(N)n2)c(C)n1Cc1ccco1	Sfp inh 50µM, BAZ2B block inconclusive, G9a inh 18µM, JMJD2A Tudor inconclusive
Cc1ccc2[nH]c(=O)c(C(c3nnnn3C(C)(C)C)N3CCN(C(=O)c4ccco4)CC3)cc2c1 (centres undefined)	Sfp inh 45µM, 12-LOX inh inconclusive
CCCOC(=O)C(=O)NNc1ccccc1	G9a inh 40µM
COc1ccccc1CN1CC(c2noc(CC3CCCC3)n2)CC1=O (centres undefined)	none (no result: Sfp inh, BAZ2B block, HP1b binding inh, G9a inh, JMJD2A Tudor)
CC(C)C(NC(=O)c1cccs1)c1ccc2c(c1)OCCCO2 (centres undefined)	none (no result: Sfp inh, BAZ2B block, HP1b binding inh, G9a inh, JMJD2A Tudor)
N#CC(C#N)=c1ccc2c(c1)N1C3=C(CCCC3)CC3CCCCC31N=2 (centres undefined)	BAZ2B block 1.8µM, HP1b binding inh inconclusive, G9a inh 2.2µM, JMJD2A Tudor 45µM
CC(OC(=O)c1cc(-c2ccco2)nc2ccccc12)C(=O)NC(=O)NC(C)(C)C (centres undefined)	12-LOX inh 8.9µM (no result: Sfp inh, BAZ2B block, HP1b binding inh, G9a inh, JMJD2A Tudor)
COc1ccc(-n2nc3c(c2NC(=O)COc2cccc(OC)c2)CS(=O)(=O)C3)cc1	Sfp inh 50µM, BAZ2B block inconclusive, G9a inh 18µM, JMJD2A Tudor inconclusive
N#Cc1ccc(C(=O)NCCSC(F)(F)F)cc1	none (no result: Sfp inh, BAZ2B block, HP1b binding inh, G9a inh, JMJD2A Tudor)
